Rows were chosen to be rich in hits. Some 1.4% of all compounds tested hit in one or more screens of this group.
Mtb MbtI inh: MbtI salicylate synthase inhibitors, primary screen, biochemical, fluorescence intensity. inhibition, % (concentration not given with the values). AID 493033, 2011. actives 0.89% (n = 100,000). P9WFX0. purified MbtI enzyme, fluorescence intensity read-out; in the data active = inhibition mostly above about 56%, no sharp cut-off; inactive = mostly below about 77%
Polio RdRp inh: poliovirus RdRp elongation inhibitors, primary screen, biochemical, fluorescence polarization, total intensity | Genome polyprotein (Poliovirus type 1 (strain Mahoney)), P03300 | poliovirus polymerase elongation; active compounds read low | % elongation, % (compound at 16.7 µg/mL) | actives 0.66% (n = 150,000); in the data active = % elongation below about 90%
MenB inh: M. tuberculosis MenB inhibitors, primary screen, biochemical, absorbance | inhibition, % (test concentration not listed) | actives 0.43% (n = 100,000) | MenB enzyme assay, absorbance read-out | AID 540299, 2011; in the data active = inhibition above about 21%, passing the limit was not always enough
Target sequence (P9WNP5 whole entry, looked up): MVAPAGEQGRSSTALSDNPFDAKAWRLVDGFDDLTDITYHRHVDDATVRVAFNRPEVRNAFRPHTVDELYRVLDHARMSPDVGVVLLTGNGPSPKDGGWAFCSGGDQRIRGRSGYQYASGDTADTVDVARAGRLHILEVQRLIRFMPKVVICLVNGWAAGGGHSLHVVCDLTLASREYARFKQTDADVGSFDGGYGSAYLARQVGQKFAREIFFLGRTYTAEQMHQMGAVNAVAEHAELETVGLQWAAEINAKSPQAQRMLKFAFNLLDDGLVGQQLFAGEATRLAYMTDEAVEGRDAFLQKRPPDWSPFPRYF
AID504770: growth inhibition of E. coli YBA685, primary screen, V. cholerae RctB inhibitors; E. coli YBA685 rctB-dependent plasmid, OD600 growth, 3 h; active compounds read low; z-score (no concentration beside the values); actives 0.27% (n = 130,000); in the data active = z-score below about -2, passing the limit was not always enough
A number is an active result; 0 = inactive; - = not tested or not shown; ! = not confirmed by another sample.

SMILES	Mtb MbtI inh	Polio RdRp inh	MenB inh	AID504770
O=C1NC(=O)N(CCc2ccc(F)cc2)C(=O)/C1=C\c1ccc(O)c(O)c1	51.0	0	0	0
CN(C)CCN1CCNCC1	0	0	34	0
O=C(CSc1nnc(-c2cccs2)o1)Oc1ccccc1	-	0	-	-
Cc1ccc(S(=O)(=O)N(C)c2c(C)ccc(S(=O)(=O)n3nc(C)cc3C)c2C)cc1	0	0	38.8	0
CCn1c2ccccc2c2n[nH]c(=S)nc21	0	0	0	0
O=C1c2cccc3cccc(c23)C(=O)N1c1ccc2c(c1)OCO2	-	-	-	0
Cc1nc2cccnc2n1CCNC(=O)Nc1cccc2ccccc12	0	0	27	0
O=C(Nc1ccc(F)c(F)c1)c1cnn(-c2ccccc2)n1	0	90	0	0
O=S(=O)(c1ccc(Cl)cc1)N(O)c1ccc(Cl)cc1	88	0	0	0
Cc1nc(-c2c(C)[nH]c3ccccc23)cs1	87	89	0	0
CC(=O)N1C(C(=O)O)Cc2c([nH]c3ccccc23)C1(C)C (stereo unspecified)	-	0	0	0
Cc1c(Cl)sn(-c2ccc(Cl)cc2)c1=O	101	0	0	-5.8
O=C(COC(=O)c1cccc(S(=O)(=O)NCc2ccco2)c1)Nc1ccccc1	0	0	0	0
CCc1cc(=O)oc2cc(O)cc(O)c12	0	0	47.4	0
O=C(CSc1cccc[n+]1[O-])c1cc2ccccc2o1	97.8	0	-	0
NC(=O)c1c(NC(=O)c2cc(-c3ccc(F)cc3)on2)sc2c1CCCC2	-	76	-	-
O=C(c1ccc2c(c1)N(Cc1ccccc1)C(=O)c1ccccc1S2=O)N1CCOCC1 (stereo unspecified)	0	0	0	0
Cc1ccc(/C=C/C(=O)NCC2CCN(C(=O)/C=C/c3ccc(C)o3)CC2)o1	89	0	0	0
CC(C)C(c1nnnn1Cc1ccccc1)N1CCN(c2ccccc2)CC1 (stereo unspecified)	0	0	32	0
O=C1CSCC(=O)N1c1ccc(Cl)cc1	0	0	0	0
CN(C)[C@@H]1C(=O)C(C(N)=O)=C(O)[C@@]2(O)C(=O)C3=C(O)c4c(O)ccc(Cl)c4[C@@](C)(O)[C@H]3C[C@@H]12	0	0	0	-3.6
Cc1cccc(C(=O)NCc2n[nH]c(=S)n2-c2ccccc2)c1	58	0	0	0
COc1cccc(OC)c1C(=O)Nc1nnc(CC(C)(C)C)s1	-	71	0	0
COC(=O)Nc1sc2c(c1C(=O)OC)CCC2	0	0	0	0
CN(C)C(=O)CSc1nc2cc(Cl)ccc2o1	0	-	0	0
SMILES	Mtb MbtI inh	Polio RdRp inh	MenB inh	AID504770
O=C(Sc1nnnn1-c1ccccc1)c1cccc(Cl)c1	-	-	-	0
O=C(NCCc1ccccc1)c1ccc2nc[nH]c2c1	0	-	-	0
Nc1nc(N)nc(SCC(=O)N(C2=CCCCC2)C2CC2)n1	0	0	0	0
O=C1C(Sc2ncn[nH]2)=C/C(=N/S(=O)(=O)c2ccc(F)cc2)c2ccccc21	0	88	0	0
CCOC(=O)C1=C(C)NNC(=Nc2cccc(C)c2C)S1	86	80	0	0
O=C(O)c1ccccc1CSc1nc2ccccc2[nH]1	56	0	0	0
CCN(CC)C(=O)c1cc(-c2ccccc2)on1	0	0	34	0
C1CNCC(CN2CCCC2)C1 (stereo unspecified)	0	0	46	0
c1csc(-c2nnc(CSc3nnc(-c4ccc5c(c4)OCO5)o3)o2)c1	0	0	0	0
CCCNCc1ccccc1	0	0	32	0
N#Cc1ccc(CSc2nnc(-c3cccs3)n2CC2CCCO2)cc1 (stereo unspecified)	0	0	0	-2.5
COc1ccc(C2C(C#N)=C(N)OC(C3CC3)=C2C#N)cc1 (stereo unspecified)	0	0	0	0
C=CCN1C(=O)/C(=C2/C=CC=CN2C)SC1=S	0	0	0	0
Cc1ccc(C)n1-c1cccc(C(=O)O)c1	-	34.0	0	0
O=C1C=CC(=O)c2c(O)cccc21	0	87!	0	0
CCOC1(O)C(=O)c2ccccc2C(=O)C1(O)OCC (stereo unspecified)	0	-	-	0
O=C(Nc1scc(-c2cccs2)c1C(=O)O)c1cccs1	-	0	0	0
CCC(C)NC(=S)Nc1ccccc1 (stereo unspecified)	0	0	30	0
Cc1ccc2c(CC(=O)NNc3c(F)c(F)c(F)c(F)c3F)coc2c1	0	0	0	0
CN1CCN(S(=O)(=O)c2ccc(SCC(=O)NC3CCCCC3)cc2)CC1	0	0	0	0
Cn1c(SCC(=O)O)nc2ccccc21	0	0	37	0

Screening results (PubChem)
